Bioassay records (PubChem BioAssay)
PolyA inhibitor: yeast polyadenylation inhibition | S. cerevisiae SKY197-pL101 polyadenylation reporter, beta-gal luminescence; efflux-impaired pdr1/pdr3 knockout yeast; score 100 = 6 SD above DMSO | hit rate 0.02% among 300,000 | activity score, % at 12 µM;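 active = lowest replicate activity score at least 50, where 100 means six control SD above control mean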;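 also: yeast exposed to compound for 9 h at 30 °C; higher score means more reporter readthrough which indicates perturbed polyadenylation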
hcDAF-12 act: activates DAF-12 receptor from parasite H. contortus. hit rate 1.4% among 370,000. HEK293 hcDAF-12 lit1-tk-luc reporter, luminescence; 0% DMSO, 100% Δ7-dafachronic acid. AID 652067. activation, % at 6.8 µM;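 active = activation above the mean of all tested compounds plus 3 SD, cut at about 5.5% in these data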
DAX1 inh-1: DAX1 (NR0B1) inhibition, primary screen | inhibition, % at 6.8 µM | HEK293T StAR-luciferase reporter, SF-1/DAX-1 repression relief | hit rate 1.1% among 370,000;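 active = inhibition above the mean over all tested compounds plus 3 SD, cut at about 3.6% in these data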;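 also: higher inhibition means more luminescence from relief of DAX-1 repression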
hgDAF-12 ag: agonists of H. glycines DAF-12 nuclear receptor; HEK293 GAL4-hgDAF12 UAS-luciferase reporter, agonist luminescence; normalized to butyrate control; activation, % at 6.8 µM; hit rate 1.8% among 370,000;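 active = activation above a cutoff set at the mean of all screened compounds plus 3 SD, cut at about 10% in these data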
ssDAF-12 act: activators of S. stercoralis DAF-12 nuclear receptor | HEK293 ssDAF-12/GRIP1 lit1-tk-luc reporter, luminescence; % of 3 µM dafachronic acid response | activation, % at 6.8 µM | hit rate 1% among 370,000;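 active = activation above the mean over all tested compounds plus 3 SD, cut at about 0.9% in these data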
DAX1 inh-2: inhibitors of human orphan nuclear receptor DAX1 (NR0B1). P51843. HEK293 Gal4-DAX1 luciferase reporter, luminescence. inhibition, % at 6.75 µM. hit rate 0.99% among 340,000;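 active = inhibition above the mean over all tested compounds plus 3 SD, cut at about 4.2% in these data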;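 also: inhibition shows as a rise in luminescence from relieved DAX1 repression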
LXR ag: LXR-beta agonism as hcDAF-12 counter-screen; shares compounds with hcDAF-12 act; HEK293 Gal4-LXR tk-luc reporter, luminescence, 24 h; normalized: DMSO 0%, positive control 100%; activation, % at 6.8 µM; 3,400 tested, under 10 active; AID 743027;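 active = mean percent activation of the reporter above a cutoff set as the average over tested compounds plus their standard deviation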
Target sequence (P55055 whole entry, looked up, the tested form may be a part): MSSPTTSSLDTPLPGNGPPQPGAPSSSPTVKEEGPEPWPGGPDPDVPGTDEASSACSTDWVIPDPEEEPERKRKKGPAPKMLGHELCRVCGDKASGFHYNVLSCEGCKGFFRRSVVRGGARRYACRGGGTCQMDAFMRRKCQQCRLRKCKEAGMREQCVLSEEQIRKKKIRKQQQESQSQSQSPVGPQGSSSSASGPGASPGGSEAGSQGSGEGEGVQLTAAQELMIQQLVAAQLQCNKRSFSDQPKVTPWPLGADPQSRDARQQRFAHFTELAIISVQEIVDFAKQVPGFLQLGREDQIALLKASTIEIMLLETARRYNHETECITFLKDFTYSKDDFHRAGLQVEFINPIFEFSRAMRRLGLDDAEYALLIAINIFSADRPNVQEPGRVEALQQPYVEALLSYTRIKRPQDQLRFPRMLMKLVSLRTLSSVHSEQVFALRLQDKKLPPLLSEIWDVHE
hcDAF12 ag: confirmation of H. contortus DAF-12 agonists. shares compounds with hcDAF-12 act. HEK293 hcDAF-12 lit1-tk-luc reporter, luminescence; % of Δ7-dafachronic acid response. activation, % at 6.8 µM. hit rate 61% among 3,400. AID 743032;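 active = mean activation across triplicate tests above the threshold derived from the earlier primary screen, cut at about 5.5% in these data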
Numbers stand for hits; - = inactive; . = no result shown. Shown are actives, neighbours in structure and some others; about 4.1% of the full set was active somewhere.

SMILES	PolyA inhibitor	hcDAF-12 act	DAX1 inh-1	hgDAF-12 ag	ssDAF-12 act	DAX1 inh-2	LXR ag	hcDAF12 ag
Brc1ccc(-c2csc(N3CCNCC3)n2)cc1	.	-	.	-	-	.	.	.
O=c1[nH]c(Cc2ccccc2)nc2scc(-c3ccccc3)c12	-	-	-	-	-	-	.	.
Cc1ccc(/C=C/C(=O)Nc2ncc(C)s2)o1	-	7.2	-	-	-	-	-	-
COC(=O)/C=C(\C)N=Nc1c(O)[nH]c2ccccc12	-	7.3	-	-	-	-	-	6.8
Cc1ccc2c(c1)N(CCCC(=O)N(C)Cc1ccc(F)cc1)C(=O)CO2	.	-	-	-	-	.	.	.
Cc1cc(C)n2nc(-c3ccc(Cl)cc3)cc2n1	-	13	-	11	1.9	-	-	12
COc1ccc(C2CC(c3cccs3)=Nc3ccccc3S2)cc1 (centres undefined)	-	8.6	-	-	-	-	-	-
Cc1ccc(-n2c(C(C)C)nc3oc4ccccc4c(=O)c3c2=O)cc1	-	12	-	12	2.9	6.0	-	13
Cc1ccc(NC(=O)c2ncn(CCCNCC(C)c3ccccc3)n2)cc1C (centres undefined)	.	-	-	-	-	-	.	.
CC(=O)c1ccccc1OC(=O)CCN1C(=O)c2ccccc2C1=O	-	-	-	-	-	-	.	.
O=C(Nc1nnc(-c2ccccc2F)s1)C1CCCO1 (centres undefined)	-	-	-	-	-	-	.	.
CC1CCN(CCCNS(=O)(=O)c2cc3c(cc2Br)CCN3C(=O)C2CC2)CC1	.	-	-	-	-	.	.	.
Cc1ccn(CC(=O)N2CCCC(C(=O)c3cccc4ccccc34)C2)n1 (centres undefined)	-	-	-	-	-	-	.	.
O=C(c1ccccc1)c1ccc2ccccc2n1	-	-	-	-	-	-	.	.
C=CCc1cc(/C=N/n2cnnc2)cc(OCC)c1O	-	-	-	-	-	-	.	.
Cc1ccc(NCc2nc3ccccc3n2C)cc1C	-	13.0	-	13.2	1.7	-	-	8.2
CC(C)C(=O)Nc1ccc(NC(=O)c2cccnc2)cn1	-	-	-	-	-	-	.	.
COc1ccc(C(=O)Nc2sc(C)c(C)c2CN2CC(C)OC(C)C2)cc1 (centres undefined)	-	8.9	3.9	11	-	-	-	-
O=C(Nc1nc2ccccc2s1)C1CCCO1 (centres undefined)	-	7.5	-	-	-	-	-	6.7
CC(C)c1[nH]nc2c1C(C(C)C)C(C#N)=C(N)O2 (centres undefined)	-	6.9	-	-	1.3	-	-	7.8
CCN(CC)C(=O)[C@H]1C[C@@H]2[C@H](C[C@@H](c3ccccc3)[C@H]1C)N(c1ccc(F)cc1)C(=O)N2C/C=C(\C)CCC=C(C)C	.	-	-	-	-	.	.	.
COC(=O)C1CN(Cc2ccc(C)cc2)CCS(=O)(=O)N1Cc1cn(Cc2ccc(F)cc2)nn1 (centres undefined)	.	-	-	-	-	.	.	.
CC(=O)Nc1ccc(Nc2cc(C)nc3c(-c4ccccc4)cnn23)cc1	.	-	-	-	-	-	.	.
C=CCNC(=O)c1nc2ccccc2s1	-	-	-	-	-	-	.	.
O=C(OCc1ccccc1)N1CCC2CC1c1cc(-c3cc4ccccc4o3)ccc12 (centres undefined)	.	-	-	-	-	-	.	.
SMILES	PolyA inhibitor	hcDAF-12 act	DAX1 inh-1	hgDAF-12 ag	ssDAF-12 act	DAX1 inh-2	LXR ag	hcDAF12 ag
Fc1ccc(NC(=S)N2CCc3ccccc32)cc1	-	-	-	-	-	-	.	.
CSc1ccccc1OCc1cc(C(=O)NC(C)Cc2cccc(C)n2)no1 (centres undefined)	-	-	-	-	-	-	.	.
Cn1c(CNc2ccc(O)cc2)nc2ccccc21	-	-	-	-	-	-	.	.
Cc1cccc(-c2cc3nc4c(c(N5CCC6(CC5)OCCO6)n3n2)CCCC4)c1	.	-	-	-	-	-	.	.
Cc1cc(-c2ccccc2)nc2oc(C(=O)NN)c(N)c12	-	6.6	-	-	1.2	-	-	-
Cc1ccc(O)c(-c2cc(-c3ccc(F)cc3)no2)c1	-	19	-	20	4.0	7.7	-	18
Cc1ccc(/C=C/c2nnc(-c3ccccc3)o2)cc1	-	7.3	-	-	1.7	-	-	-
N/C(Cc1nc2ccccc2s1)=N\O	-	-	-	-	-	-	.	.
O=C(c1ccoc1)N1CCN(c2cc(-c3cccnc3)nc3cc(-c4cccc(Cl)c4)nn23)CC1	.	-	-	-	-	-	.	.
O=C(NNC(=O)c1cc2ccccc2[nH]1)OCc1ccccc1	.	-	-	-	-	-	.	.
O=C1C=CC(=O)N1c1ccc2ccccc2c1	.	7.4	-	-	-	-	-	-
Cc1ccc(C(=O)Cn2c(=N)n(N)c3ccccc32)cc1	-	7.5	-	-	1.6	4.6	-	-
O=c1[nH]c2cc3c(cc2cc1CN(Cc1ccccc1)Cc1nnnn1Cc1ccco1)OCCO3	-	8.3	-	-	-	-	-	-
CN1CCN(CCCNC(=O)Cn2nc(-c3ccccc3)ccc2=O)CC1	-	8.5	-	-	-	-	-	-
Cc1ccc(S(=O)(=O)N2CN(CC3CCCO3)c3nc4ccccc4nc32)c(C)c1 (centres undefined)	-	8.1	-	-	-	-	-	-
CN1CCc2c(sc(/N=C/c3c[nH]c4ccccc34)c2C#N)C1	-	8.7	-	-	-	.	-	9.0
CCCCc1cc(=O)oc2cc(C)cc(OCC(=O)N3CCC(C(N)=O)CC3)c12	-	-	-	-	-	-	.	.
O=C(C[C@@H]1C/C=C\CC[C@H](Cc2ccc(F)cc2)C(=O)OC[C@@H]2CCCN2C1=O)N[C@H](CO)Cc1ccccc1	.	-	-	-	-	-	.	.
O=C(O)c1ccc(N/N=C/c2cc(Br)cs2)cc1	-	12.1	-	-	1.0	-	-	9.0
Cn1c(CC(=O)Nc2ccccc2)c(Sc2ccccc2)c2ccccc21	-	7.5	-	-	-	-	-	-
Nc1nn(-c2ccccc2)c(N)c1N=Nc1ccc2c(c1)OCO2	-	8.4	-	20	-	-	-	6.5
CCCc1nc2oc3ccccc3c(=O)c2c(=O)n1-c1ccccc1	-	9.5	-	-	1.2	.	-	8.0
Cc1ccc(-c2nc(NCc3ccco3)c3ccccc3n2)cc1	-	6.6	-	-	0.9	-	-	5.7
Cc1nn(C)c(C(=O)NC(=S)Nc2ccccc2O)c1Cl	-	6.7	-	-	1.4	-	-	6.4
